# Measurements as given in PubChem BioAssay AID504333 (National Center for Advancing Translational Sciences (NCATS), 2011).
# Screen size: about 360,000 compounds; about 16,000 (4.4%) were called active. Roughly 9% stayed inconclusive and do not appear here. The sample holds actives, similar compounds and a random draw of the others, so the mix is not that of the screen. A number with no mark means an inactive call. The call rests on the fitted dose curve; in most records, active means well fitted inhibition curve with a large enough effect; inconclusive means small, poorly fitted or top-dose-only effect; inactive means no such curve, though single readings can be large or run the other way.
# Target: Bromodomain adjacent to zinc finger domain protein 2B (Homo sapiens) (UniProt Q9UIF8)
# Experiment: qHTS Assay for Inhibitors of BAZ2B; further: nearly all actives have a fitted effect of over 60% in size
# Settings: AlphaScreen BAZ2B-H3K14Ac peptide displacement; series mostly up to 114 µM; activity change, negative = inhibition: at the top concentration
# Description: BAZ2B (bromodomain adjacent to zinc finger domain, 2B) belongs to a family of ubiquitously expressed bromodomain containing proteins, which biological function has not yet been elucidated. […] The interaction of BAZ2B with ISWI mediated by the BAZ1 motif has recently been described. […] The protocol is based on the AlphaScreen (PerkinElmer) displacement assay developed by NCGC [5], but uses the peptide ligand Biot-H3K14Ac, a high affinity binding partner for BAZ2B, in an AlphaScreen format. Although AlphaScreen has significant advantages with its utility in a variety of epigenetic target assays, the primary screening data provided in this deposition should be used with caution due to the prevalence of screening artifacts. The top compound concentration tested was 110uM in this assay, which increases number of actives and potential artifacts. An AlphaScreen counterscreen is highly recommended to be run against any putative actives to eliminate non-specific artifacts. Alternatively, one can use other AlphaScreen assays in PubChem to filter out promiscuous hits. Eberharter, A. et al. ACF1 improves the effectiveness of nucleosome mobilization by ISWI through PHD-histone contacts. The EMBO journal 23, 4029-4039. 2004. PMID: 15457208 [2] Jones, M.H. et al. A novel family of bromodomain genes. Genomics 63, 40-45. 2000. PMID: 10662543 [3] Yasgar, et al. Compound Management for Quantitative High-Throughput Screening. JALA. 2008 Apr;13(2):79-89. PMID: 18496600 [4] Inglese, et al. Quantitative high-throughput screening: a titration-based approach that efficiently identifies biological activities in large chemical libraries. Proc Natl Acad Sci. 1;103(31):11473-8. 2006. PMID: 16864780 [5] Quinn et al. A chemiluminescence-based method for identification of histone lysine methyltransferase inhibitors. Mol Biosyst 6(5): 782-8. 2010. PMID: 20567762 [6] Baell,Holloway. New substructure filters for removal of pan assay interference compounds (PAINS) from screening libraries and for their exclusion in bioassays. J Med Chem. 53(7):2719-40. 2010. PMID: 20131845 NIH Molecular Libraries Probe Production Network [MLPCN] NIH Chemical Genomics Center [NCGC] Structural Genomics Consortium (SGC) NIH Grant: 5U54 MH084681-02
# To each well of a 1,536w plate, 2ul of BAZ2B protein (final 50nM) and 1ul biotinylated histone peptide acetylated at Lys14 [b-H3(5-23)K14Ac] (final 50nM) were added in 1x PBS buffer, pH 7.4, containing 0.01% Tween-20, using a nanoliter dispenser. Formation of a protein-peptide complex proceeded at room temperature for 30 min. A Kalypsys pin-tool was employed to transfer 23 nL of library compound solution in DMSO to each well. Following a 30 min incubation of the protein-peptide complex with compounds at room temperature, a mixture of 40 ug/mL each streptavidin-coated donor and nickel chelate acceptor AlphaScreen beads (final 10 ug/mL) were added in a 1ul dispense for a final volume of 4ul. A brief centrifugation followed (1000rpm, 1 min) and were then incubated protected from the light for 20 min at room temperature. Plates were read on an EnVision multilabel plate reader using the 1,536 plate HTS AlphaScreen aperture (excitation time 80 ms, measurement time 240 ms).
# On the % scale 0 is the no-effect control and ±100 the full control effect; potency means the concentration at half of the fitted maximal effect.
# Chain of Bromodomain adjacent to zinc finger domain protein 2B (Homo sapiens) (Q9UIF8 whole entry, looked up, the tested form may be a part): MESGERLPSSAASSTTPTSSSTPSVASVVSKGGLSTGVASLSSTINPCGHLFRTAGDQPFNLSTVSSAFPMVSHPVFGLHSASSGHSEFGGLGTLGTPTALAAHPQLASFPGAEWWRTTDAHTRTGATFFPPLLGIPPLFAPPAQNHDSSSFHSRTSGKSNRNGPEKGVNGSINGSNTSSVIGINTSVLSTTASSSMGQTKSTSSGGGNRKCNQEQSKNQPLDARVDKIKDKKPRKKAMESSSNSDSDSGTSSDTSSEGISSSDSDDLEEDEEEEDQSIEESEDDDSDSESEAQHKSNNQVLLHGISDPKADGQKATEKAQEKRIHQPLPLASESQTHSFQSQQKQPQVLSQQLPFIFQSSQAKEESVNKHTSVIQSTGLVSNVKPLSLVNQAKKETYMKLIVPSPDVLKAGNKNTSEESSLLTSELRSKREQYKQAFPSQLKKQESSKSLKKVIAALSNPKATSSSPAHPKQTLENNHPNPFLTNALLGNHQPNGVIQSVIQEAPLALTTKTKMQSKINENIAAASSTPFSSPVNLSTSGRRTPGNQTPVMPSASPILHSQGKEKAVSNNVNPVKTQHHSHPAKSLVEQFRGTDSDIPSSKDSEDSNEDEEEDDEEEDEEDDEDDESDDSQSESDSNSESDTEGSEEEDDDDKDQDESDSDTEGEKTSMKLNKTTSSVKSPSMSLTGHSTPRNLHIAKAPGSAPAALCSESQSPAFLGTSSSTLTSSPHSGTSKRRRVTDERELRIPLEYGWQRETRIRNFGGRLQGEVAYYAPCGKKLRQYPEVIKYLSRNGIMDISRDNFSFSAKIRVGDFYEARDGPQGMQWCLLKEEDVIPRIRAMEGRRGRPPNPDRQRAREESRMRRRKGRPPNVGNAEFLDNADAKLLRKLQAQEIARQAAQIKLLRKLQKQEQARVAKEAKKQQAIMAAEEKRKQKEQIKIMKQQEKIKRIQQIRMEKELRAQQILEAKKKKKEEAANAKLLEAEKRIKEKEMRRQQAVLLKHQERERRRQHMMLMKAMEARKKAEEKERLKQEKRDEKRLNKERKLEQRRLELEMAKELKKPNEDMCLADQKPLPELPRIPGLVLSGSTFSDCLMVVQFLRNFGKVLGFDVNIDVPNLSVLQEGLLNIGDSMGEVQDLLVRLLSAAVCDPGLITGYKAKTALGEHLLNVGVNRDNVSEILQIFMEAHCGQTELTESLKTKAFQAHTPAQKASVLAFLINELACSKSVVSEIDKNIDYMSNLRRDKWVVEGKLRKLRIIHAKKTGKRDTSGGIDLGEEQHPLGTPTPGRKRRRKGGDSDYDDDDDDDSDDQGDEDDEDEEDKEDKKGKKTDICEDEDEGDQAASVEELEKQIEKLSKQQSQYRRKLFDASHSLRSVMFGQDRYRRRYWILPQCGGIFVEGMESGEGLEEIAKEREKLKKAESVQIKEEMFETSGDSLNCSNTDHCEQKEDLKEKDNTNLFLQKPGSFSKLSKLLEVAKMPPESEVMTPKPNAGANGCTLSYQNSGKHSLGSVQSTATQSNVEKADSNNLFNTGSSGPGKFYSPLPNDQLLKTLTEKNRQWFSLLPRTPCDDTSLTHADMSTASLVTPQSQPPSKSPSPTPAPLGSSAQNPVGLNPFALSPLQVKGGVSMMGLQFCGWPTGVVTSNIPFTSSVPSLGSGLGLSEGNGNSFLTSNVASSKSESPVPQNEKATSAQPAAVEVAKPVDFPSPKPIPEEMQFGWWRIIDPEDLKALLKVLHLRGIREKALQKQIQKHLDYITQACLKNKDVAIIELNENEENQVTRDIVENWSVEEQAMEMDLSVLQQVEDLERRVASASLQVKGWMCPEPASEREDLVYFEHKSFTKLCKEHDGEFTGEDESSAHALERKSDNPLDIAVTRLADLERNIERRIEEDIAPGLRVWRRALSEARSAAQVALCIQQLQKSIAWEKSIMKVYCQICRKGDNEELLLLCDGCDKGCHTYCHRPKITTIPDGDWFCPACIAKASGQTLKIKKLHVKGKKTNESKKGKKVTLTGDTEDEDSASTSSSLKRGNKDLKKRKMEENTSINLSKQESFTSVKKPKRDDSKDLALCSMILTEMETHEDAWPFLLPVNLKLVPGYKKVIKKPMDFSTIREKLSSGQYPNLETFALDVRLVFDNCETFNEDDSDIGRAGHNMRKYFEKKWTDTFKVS
Compound,Potency,"activity change, negative = inhibition"
CCN(CC)C(=O)Oc1ccc(NC(=O)N2CCOCC2)cc1,–,14.1%
CC/C(=N\NC(=O)c1ccccc1O)c1c(O)n(Cc2ccccc2)c(=O)[nH]c1=O,–,3.69%
O=C1N=c2ccccc2=C/C1=C\c1c(O)[nH]c(=S)[nH]c1=O,–,5.91%
O=c1[nH]c(CN2CC=C(c3ccccc3)CC2)nc2scc(-c3cccs3)c12,–,-8.66%
COc1cccc(OC)c1C(=O)NC(=S)N1C[C@H]2C[C@H](C1)c1cccc(=O)n1C2,–,-5.95%
CN1CCc2cc3c(cc2[C@H]1[C@@H]1OC(=O)c2c1ccc1c2OCO1)OCO3,–,6.42%
c1cc2c(cc1CCNC1CCCCCC1)OCO2,17.8 µM (active),–
O=c1[nH]c(=O)n(Cc2ccccc2)c(O)c1/C=N/Nc1c(F)c(F)c(F)c(F)c1F,–,-2.27%
COc1ccc(-c2nn(CCC#N)cc2C(=O)Nc2ccc(C(C)=O)cc2)cc1,–,0.868%
CCOP(=S)(OCC)C(O)CCCCCn1c(=O)c(F)cn(C2CCCO2)c1=O (stereo not given),–,2.17%
CN1CCN(Cc2ccc(OC(F)(F)F)cc2)CC1,56.2 µM (active),–
c1ccc(CCNC2CCCCCC2)cc1,70.8 µM (active),–
CCCCn1c(=O)c(C(=O)Nc2ccccc2Cl)c(O)c2ccccc21,–,9.08%
CN(C)C(=O)Oc1ccc(NC(=O)N2CCOCC2)cc1,–,-4.05%
Cc1ccc(-n2c(C)cc(/C=C3\C(=O)NC(=O)N(C)C3=O)c2C)cc1C,–,-28.5%
COC(=O)C1=C(c2ccc(Cl)c(C(F)(F)F)c2)C[C@@H]2CC[C@H]1N2C(=O)NC(C)C,–,8.23%
O=c1[nH]c(=O)n(-c2ccccc2)c(O)c1C=NC12CN3CN(CN(C3)C1)C2,–,-7.16%
O=C1NC(=O)N(Cc2ccco2)C(=O)/C1=C\c1cccn1CCOc1ccccc1,28.2 µM (active),–
COc1ccc(CNCCc2ccc3c(c2)OCO3)c(OC)c1OC,50.1 µM (active),–
COC(=O)C1=C(c2ccc(Cl)c(C(F)(F)F)c2)C[C@@H]2CC[C@H]1N2C(=O)NC1CC1,–,12.5%
COc1cccc(C(=O)N2C[C@H]3C[C@@H](C2)c2cccc(=O)n2C3)c1,–,-20.1%
O=C(Cc1ccccc1)N1CCN(C2CCCCCC2)CC1,50.1 µM (active),–
O=C(C1CCN(CC2CCCCC2)CC1)N1CCCC1,70.8 µM (active),–
CCc1ccc(OCC(=O)N2CCN(CC(=O)Nc3ccccc3Cl)CC2)cc1,–,10.2%
COc1ccc2[nH]c3c(c2c1)CCN[C@H]3C,44.7 µM (active),–

Compound,Potency,"activity change, negative = inhibition"
CCCCCn1c(=O)c(C(=O)NCc2ccccc2)c(O)c2ccccc21,–,55.7%
Cc1ccc(C2CN(C)CC2C(=O)c2ccc(F)cc2)cc1 (stereo not given),–,-13%
O=C1NC(=O)N(CCc2ccc(F)cc2)C(=O)/C1=C/C=C/c1ccccc1,–,7.59%
Cc1cc(N2C(=O)C3CCCN3C2c2ccc(Cl)c(Cl)c2)no1 (stereo not given),–,8.95%
C[C@@H]1CC[C@@]2(OC1)O[C@H]1C[C@H]3[C@@H]4CC=C5C[C@@H](O)[C@H](O)C[C@]5(C)C4CC[C@]3(C)[C@H]1[C@@H]2C (stereo not given in full),–,19.8%
COc1ccc(N=Cc2c(O)n(C)c(=O)[nH]c2=O)cc1,–,0.618%
CCOC(=O)c1c(C)c(C(=O)N2CCC3(CC2)OCCO3)c(C)n1CC,–,9.98%
O=C(Cn1c(=O)n(CC2CS2)c2ccccc21)N1CCCCC1 (stereo not given),–,8.82%
CN1C2C=C(N(C(=O)c3ccc(Cl)cc3)c3ccccc3)CC1CC2 (stereo not given),–,-15.3%
CC(C)c1ccc(O)c(CN2CCN(c3ccccc3)CC2)c1,–,-3.99%
Cn1cc(C(=O)OCC(=O)N2CCCC2)c2ccccc21,–,-1.93%
CCC1(C)CC(CCNCc2ccc(N(C)C)cc2)(c2ccc(F)cc2)CCO1 (stereo not given),35.5 µM (active),–
CCCCC(=O)N/N=C/c1c(O)n(CC)c(=S)n(CC)c1=O,–,18.8%
C/C(CCc1c[nH]c2ccccc12)=N\O,–,-0.449%
CCOC(=O)C1(Cc2ccc(Cl)cc2)CCN(C(C)CCn2cccn2)CC1 (stereo not given),–,-9.31%
CNC(=O)O/N=C(\N)Cc1csc2ccccc12,–,-3.28%
O=C(NC(=S)N1C[C@H]2C[C@H](C1)c1cccc(=O)n1C2)c1ccc(F)cc1,–,-11.4%
Cc1ccccc1N1C(=O)NC(=O)/C(=C\c2cc(C)n(C)c2C)C1=O,–,-31%
O=C(Cc1ccc(Cl)cc1)NCCN1CCN(C(=O)Cc2ccc(Cl)cc2)CC1,–,0.0403%
O=C(COc1ccc2ccccc2c1)N1CCN(Cc2ccncc2)CC1,–,53.5%
O=C(O)COc1ccccc1/C=C1\C(=O)NC(=O)N(CCC2=CCCCC2)C1=O,–,-19.3%
CCCCC(=O)N/N=C/c1c(O)n(CCC2=CCCCC2)c(=O)[nH]c1=O,79.4 µM (active),–
C=CCn1c(O)c(/C=N/N2CCOCC2)c(=O)[nH]c1=S,–,-10.9%
O=c1[nH]c(O)c(C=Nc2cc(F)cc(F)c2)c(=O)[nH]1,–,7.43%
COC(=O)C1=C(c2ccc3ccccc3c2)C[C@@H]2CC[C@H]1N2C(=O)NCCO,–,-6.21%

Compound,Potency,"activity change, negative = inhibition"
C=CCN(CC=C)C(=O)Nc1ccc(OCC)cc1,–,-21.3%
Cc1cccc(-n2c(O)c(C=NC34CN5CN(CN(C5)C3)C4)c(=O)[nH]c2=O)c1,–,-4.42%
Cc1cc(=O)oc2c(C)c(OCC(=O)N3CCN(Cc4ccc5c(c4)OCO5)CC3)ccc12,–,-18.4% [at 57.1 µM]
COCCNC(=O)CN1C2CCC1CC(O)(c1cccnc1)C2 (stereo not given),–,-1.47%
Cn1c(O)c(C(=Nc2ccc(F)cc2)c2ccccc2)c(=O)n(C)c1=O,–,-8.76%
O=C(OCC1O[C@@H](OC(=O)c2cc(O)c(O)c(O)c2)[C@@H](OC(=O)c2cc(O)c(O)c(O)c2)[C@@H](OC(=O)c2cc(O)c(O)c(O)c2)[C@@H]1OC(=O)c1cc(O)c(O)c(O)c1)c1cc(O)c(O)c(O)c1 (stereo not given in full),0.708 µM (active),–
O=c1[nH]c(=O)n(CCc2ccc(F)cc2)c(O)c1/C=N/N1CCCCC1,–,-2.13%
CN1CCC(OC(=O)c2cccc(F)c2)CC1,–,-1.04%
Cc1cc(C=C2C(=O)NC(=O)NC2=O)c(C)n1-c1ccncc1,–,-23.5%
CCc1nc2ccccc2c(=O)n1-c1cccc(OC)c1,–,24.6%
COc1ccc(CNCCc2c[nH]c3ccccc23)cc1OC,50.1 µM (active),–
COc1ccc(C2N3CC(C)(C)CN23)cc1 (stereo not given),–,-14.1%
COC(=O)C1=C(c2c(C)noc2C)C[C@@H]2CC[C@H]1N2C(=O)NCc1ccc2c(c1)OCO2,–,-0.66%
O=C(Cc1ccccc1[N+](=O)[O-])N1CCN(Cc2ccc3c(c2)OCO3)CC1,–,-28.5%
O=[N+]([O-])c1ccc(C2C3C(c4ccccc4)=NC4(CCCCC4)N32)cc1 (stereo not given),–,-6.5%
CCCCn1c(O)c(C(CC)=NCc2ccco2)c(=O)[nH]c1=O,–,-3.38%
COC(=O)C1=C(c2ccc(-c3ccccc3)c(F)c2)C[C@@H]2CC[C@H]1N2C(=O)NCc1ccc(F)cc1,–,-1.72%
O=c1[nH]c(=O)n(CCc2ccccc2)c(O)c1/C=N/N1CCOCC1,–,1.1%
Fc1ccc(N2CCN(Cc3ccc4c(c3)OCO4)CC2)cc1,56.2 µM (active),–
Cc1c(Oc2cc(NN3CCCCC3)c([N+](=O)[O-])cc2[N+](=O)[O-])cccc1[N+](=O)[O-],–,0.574%
O=C1NC(=O)C(C/C=C/c2ccccc2)C(=O)N1,–,-5.78%
C[C@]12CC[C@H](O)C[C@H]1CC[C@@H]1C2CC[C@]2(C)[C@@H](C3=CC(=O)OC3)[C@@H](O)C[C@]12O (stereo not given in full),–,4.14%
O=C(COC(=O)c1ccccc1)Nc1ccccc1Sc1ccccc1,–,92.9%
CN(C)CCN(CC1CCCN(Cc2ccccc2F)C1)C(=O)Cc1ccc(F)c(F)c1 (stereo not given),–,0.813%
O=C1NC(=O)N(c2ccccc2)C(=O)/C1=C/c1ccc([N+](=O)[O-])s1,35.5 µM (active),–

Compound,Potency,"activity change, negative = inhibition"
O=c1c2ccccc2nc(/C=C/c2ccc(F)cc2)n1-c1ccccc1O,–,-12.3%
COc1ccc(CN2CCN(c3ccccc3F)CC2)c(OC)c1,50.1 µM (active),–
CCOc1cccc(=NC2CCCCC2)c2c(C)[nH]c(C)c12,–,19.2%
COc1ccccc1NC(=O)N1C[C@@H]2C[C@@H](C1)c1cccc(=O)n1C2,–,8.13%
COC(=O)C1=C(c2cccc(OCc3ccccc3)c2)C[C@@H]2CC[C@H]1N2C(=O)NNCc1ccccc1,–,-1.25%
CN(C)c1ccc(NC(=O)CN2C3CCCC2CC(NC(=O)c2ccccc2)C3)cc1 (stereo not given),70.8 µM (active),–
O=C(O)c1ccccc1NC(=O)C1C2CCC(O2)C1C(=O)O (stereo not given),–,0.502%
COC(=O)C1=C(c2cccc(OCc3ccccc3)c2)C[C@@H]2CC[C@H]1N2C(=O)NCc1ccc(Br)cc1,–,2.73%
CC1=CC(=Cc2sc3ccccc3[n+]2C)C=C(C)O1,–,-25.3%
COC(=O)C1=C(c2ccc(F)cc2OCc2ccccc2)C[C@@H]2CC[C@H]1N2C(=O)NCc1ccc2[nH]ccc2c1,–,-12.4%
CCC(=NCCc1ccccc1)c1c(O)n(C2CCCCC2)c(=O)[nH]c1=O,–,-21.4%
C=CCN1C(=O)C2(C(C(=O)OCC)=C(N)Oc3c2c(=O)oc2ccccc32)c2ccccc21 (stereo not given),–,1.37%
Cc1ccccc1NC(=O)COC(=O)c1cc(C)n(C2CC2)c1C,–,-3.66%
CCCCC(=O)N/N=C/c1c(O)n(-c2ccccc2)c(=O)[nH]c1=O,50.1 µM (active),–
CC(Cc1ccccc1)NCCC(c1ccccc1)c1ccccc1 (stereo not given),–,12.5%
Cc1cc(/C=C2/C(=O)NC(=O)N(Cc3ccco3)C2=O)c(C)n1-c1ccc(C(=O)O)cc1,56.2 µM (active),–
O=C(O)CCn1cc(C=C2C(=O)NC(=S)NC2=O)c(-c2cccc(Br)c2)n1,79.4 µM (active),–
c1cncc(CNCCc2c[nH]c3ccccc23)c1,–,-22%
Cc1cccc(Cn2cccc(C(=O)Nc3ccc4c(c3)OCCO4)c2=O)c1,–,-2.38%
CN(C)CC1CCCCC1=O (stereo not given),–,-2.32%
Cc1cccc(NC(=O)N2CC3CC(C2)c2cccc(=O)n2C3)c1 (stereo not given),–,-1.2%
CCOc1cc(N2CCOCC2)c(OCC)cc1NC(=O)C1=NN(c2cccc(C)c2)C(=O)CC1,8.91 µM (active),–
COC(=O)C1=C(c2ccccc2OCc2ccccc2)C[C@@H]2CC[C@H]1N2C(=O)NCc1ccc(OC)cc1,–,-6.25%
COc1ccc(C(=O)C2CN(C)CC2C(=O)c2ccc(OC)cc2)cc1 (stereo not given),–,2.95%
CC(C)c1c(CN(C)C(C)Cc2ccccc2)n(C)n(-c2ccccc2)c1=O (stereo not given),–,8.31%
